# RBX1-CUL1 inh: inhibitors of human ROC1-CUL1 ubiquitin ligase activity; inhibition, % at 10 µM; actives 0.6% (n = 140,000); E3 ubiquitin-protein ligase RBX1 (Homo sapiens) + Cullin-1 (Homo sapiens), P62877+Q13616; in vitro K48 di-Ub FRET, acceptor:donor ratio, 45 min; in the data active means inhibition above about 25%
# The depositor's hits bear a star. Many of the other results were omitted from the sample, so hits are more common in it than they were.
SMILES,RBX1-CUL1 inh
Cc1cc(C(=O)N2CCN(C3CCCCC3)CC2)cs1,10
O=c1[nH]cccc1-c1ccc[nH]c1=O,5
O=C(N=C1C=CC=NOC1)c1cccc(O)c1,5
CC1=NN(c2cc(S(=O)(=O)O)cc(C(=O)O)c2O)C(=O)C1,69*
CCOC(=O)c1cc(-c2ccc(C(c3c(C)[nH][nH]c3=O)c3c(C)[nH][nH]c3=O)o2)ccc1Cl,67*
C1=C(c2ccc(-c3ccccc3)cc2)N2C(=NN=C(c3ccccc3)C2c2ccccc2)S1 (centres undefined),-18
C=CCN1C(=O)S/C(=C\c2ccc(-c3ccc(Br)cc3)o2)C1=O,-7
COc1cc(/C=C2\SC(=Nc3cc(C)cc(C)c3)NC2=O)cc(Br)c1O,8
Cc1cc(C)n(CCc2nnc(NC(=O)N3CCC3c3ccccc3)s2)n1 (centres undefined),1
Cc1ccc2oc(C(=O)N(Cc3ccc(Cl)cc3)C3CCS(=O)(=O)C3)c(C)c2c1 (centres undefined),7
O=C1CC(CSc2nc3ccccc3[nH]2)=NC(=O)N1,11
Cc1nc2ccccc2n1Cc1cc(C(=O)NCC2CCCCO2)no1 (centres undefined),-14
Cc1ccc(N2C(=O)/C(=C/c3cn(CC(=O)O)c4ccccc34)C(=O)NC2=S)c(C)c1,54*
COc1ccc2nc(SCCOC(=O)c3ccccc3)nc(C)c2c1,2
CC1COc2c(ccc(F)c2F)N1C(=O)CCCC(=O)Nc1cccc2ccccc12 (centres undefined),2
CN=C1CC=CC=C(/C(C)=N/Nc2ccccc2)C1=O,-5
COc1ccccc1/C=C1/C(=O)NN(c2ccc(Br)cc2)C1=O,3
CCc1cc2c(cc1OC(C)=O)C(=O)c1ccccc1C2=O,10
Cc1ccc(C(=O)NCCC(C)C)cc1,3
COc1ccc(/C=N/OC(=O)c2ccccc2)cc1,4
OCc1ccc(C#Cc2ccccc2)o1,81*
CC1C(=NC(=O)CN2CCN(C/C=C\c3ccccc3)CC2)C(=O)N(c2ccccc2)N1C (centres undefined),-7
Cc1ccc(/C=C/C(=O)Nc2cccnc2)o1,45*
CCOC(=O)c1nn(-c2ccc(C)cc2)c(N=Nc2ccc3c(c2)OCCO3)c1O,-1
O=C1NN(c2cccc(Cl)c2)C(=O)/C1=C/c1ccc(Cl)cc1,64*
SMILES,RBX1-CUL1 inh
CCc1ccc(/C=C2\C(=O)NN(c3ccc(Cl)c(Cl)c3)C2=O)cc1,81*
C/C(=N\NC(=O)C1c2ccccc2Oc2ccccc21)c1cc(Cl)sc1Cl,-1
COc1cccc(C(=S)NCS(=O)(=O)c2ccc(C)cc2)c1,-5
COc1cc(/C=C2/SC(=O)N(Cc3ccc(F)cc3)C2=O)cc(I)c1OCC(=O)O,98*
O=C(CN1C(=O)S/C(=C/c2ccc(O)c(Br)c2)C1=O)Nc1cccc2ccccc12,4
Oc1cccc(Nc2nc(N3CCCCC3)c3ccccc3n2)c1,4
COc1cc(CC2=NC(=O)N(Cc3ccc(C)cc3)C2=O)ccc1OCc1cccc(C(=O)O)c1,17
Cc1cnnn1-c1ccc(-c2nc(-c3ccc(Cl)cc3)no2)cc1,-2
COc1ccc2cccc(/C=C3\C(=O)NN(c4ccc(Cl)c(Cl)c4)C3=O)c2c1,8
COc1ccc(OC)c(C(=O)O)c1N,5
O=C1NN(c2ccc(Cl)c(Cl)c2)C(=O)/C1=C/c1ccc(Cl)cc1Cl,13
O=C1C(=O)N(CNc2ccccc2Cl)c2ccccc21,-9
COc1ccccc1C(c1c(C)[nH]n(-c2ccccc2)c1=O)c1c(C)[nH]n(-c2ccccc2)c1=O,27*
CC1=NN(c2ccccc2)C(=O)/C1=C/c1ccc(-c2ccc(C)c(C(=O)O)c2)o1,3
Fc1cccc(C2Nc3cccc4cccc(c34)N2)c1,-5
O=C(CSc1n[nH]c(-c2ccc(Br)cc2)n1)c1ccc([N+](=O)[O-])cc1,0
Cc1ccc(-c2csc3ncn(Cc4ccccc4C)c(=O)c23)cc1C,1
N#CC1C(=N)Oc2cc(O)c(C=Nc3ccc(Cl)c(Cl)c3)cc2C1c1cccc(I)c1 (centres undefined),1
COc1ccccc1NC(=O)CSc1nc2sc3c(c2c(=O)n1-c1ccccc1)CC(C)(C)OC3,-1
CC(C)C(C(=O)O)N1C(=O)/C(=C\c2ccco2)SC1=S (centres undefined),102*
CC(C)Oc1c(-c2ccc(F)cc2)c(=O)c1=O,-9
NN1C(=O)/C(=C/c2ccc(O)c(Br)c2)SC1=S,50*
NC(=O)N=Nc1c(O)[nH]c2ccc(Br)cc12,10

# Screening results (PubChem BioAssay)
